Results on 62 molecules are retold here after PMC12670160, “A drug-repurposing screen of FDA- and EMA-approved drugs identifies two NF-κB inhibitors active against eumycetoma” (Journal of Antimicrobial Chemotherapy, 2025).

Structures can show the parent of a compound that is named as a salt. Where two headings read alike, the source gives them in different places. The whole screen tested about 5,300 compounds, of which about 130 (2.5%) showed an effect of 50% or more. What follows is part of a selection rich in strong results, with near analogues and random picks from the rest.

For the assay, the system named is M. mycetomatis strain mm55. To be noted: primary screen, metabolic activity vs growth control, 96 h, 2 µM, inhibitor.
The mark [1] stands for this setting: Madurella mycetomatis metabolic activity at 2µM (%).

As for `c1ccc(NCc2ccc(CNc3ccccn3)cc2)nc1` [ONC0004550, wz 811], the “% viability” value amounted to 63.57%.
For the molecule `COc1cc2nc(N3CCCN(C)CC3)nc(NC3CCN(Cc4ccccc4)CC3)c2cc1OC` [ONC0004534, bix 01294], the “% viability” value worked out at 44.63%.
As to `NCC(=O)O` [ONC0001985, glycine], the “% viability” value amounted to 104.5%.
On the same count and under the same terms, as for `CNC(=O)ON(C(C)=O)C(=O)NC` [ONC0003740, caracemide], the figure is 136.5%; as for `Cc1c(N)nc([C@H](CC(N)=O)NC[C@H](N)C(N)=O)nc1C(=O)N[C@H](C(=O)N[C@H](C)[C@@H](O)[C@H](C)C(=O)N[C@H](C(=O)NCCc1nc(-c2nc(C(=O)NCCCNCCCCN)cs2)cs1)[C@@H](C)O)[C@@H](O[C@@H]1O[C@@H](CO)[C@@H](O)[C@H](O)[C@@H]1O[C@@H]1O[C@H](CO)[C@@H](O)[C@H](OC(N)=O)[C@@H]1O)c1cnc[nH]1` [ONC0002990, bleomycetin], 3.217%; as for `CCn1c(=O)n([C@H]2CCCN(c3nccc(-c4cc5ccccc5o4)n3)C2)c2ccccc21` [ONC0001458, tcf2], 58.53%.
Still for that read-out and setting: as for `O=c1ccc2c(OCCCCOc3ccccc3)c3ccoc3cc2o1` [ONC0000770, pap1], the figure is 62.21%; as for `NC(=O)c1cc[n+](CC2=C(C(=O)O)N3C(=O)[C@@H](NC(=O)Cc4cccs4)[C@H]3SC2)cc1` [ONC0005624, cefalonium], 95.75%; as for `CCCCCCCCCCCC1=C(O)C(=O)C=C(O)C1=O` [ONC0001079, embelin], 49.47%.
Same read-out and setting: as for `O=C(CCCS)NC1CCN(C(=O)COc2ccc(Cl)cc2Cl)CC1` [ONC0005166, krasg12c inhibitor 6], the figure is 98.75%; as for `O=C(NCCN1CCC2(CC1)C(=O)NCN2c1cccc(F)c1)c1ccc(F)c(F)c1` [ONC0004390, ml298], 135.4%.
As for `CC1=C(CCC(=O)O)c2cc3[nH]c(cc4nc(cc5[nH]c(cc1n2)c(C)c5C(C)O)C(C)=C4C(C)O)c(C)c3CCC(=O)O` (centres unmarked) [ONC0002122, hematoporphyrin], the “% viability” value was found to be 86.42%.
Same read-out and setting: as for `CCOC(=O)c1ccc(N)cc1` [ONC0003279, benzocaine], the figure is 69.74%; as for `CC(=O)Nc1ccc(OCC(O)CNC(C)C)cc1` (centres unmarked) [ONC0002176, practolol], 73.91%.
Turning to `CC[C@]12CCCN3CCc4c(n(c5ccccc45)C(=O)C1)[C@@H]32` [ONC0003441, eburnamonine], the “% viability” value is reported as 44.28%.
On the same count and under the same terms, to `COc1ccc(Nc2nccc(NCCO)n2)cc1` [ONC0000720, cardiogenolc] belongs 79.31%; to `O=C(O)/C=C/c1c[nH]cn1` [ONC0003737, cisurocanicacid], 146.4%.
The same measure, in the same setting: to `CCCC[C@H](C)C[C@H](O)/C=C/[C@H]1[C@H](O)CC(=O)[C@@H]1CCCC/C=C/C(=O)O` [ONC0005482, limaprost] belongs 96.34%; to `CCCCC(=O)O[C@H]1CC[C@H]2[C@@H]3CCc4cc(O)ccc4[C@H]3CC[C@]12C` [ONC0000727, estradiol valerate], 49.76%; to `CCOC(=O)C1=C[C@]2(CC)CCCN3CCc4c(n1c1ccccc41)[C@@H]32` [ONC0002865, vinpocetine], 109.8%.
As for `OCCN1CCN(CCCN2c3ccccc3Sc3ccc(C(F)(F)F)cc32)CC1` [ONC0003193, fluphenazine hydrochloride], the “% viability” value is 105.7%.
For the molecule “Ac-PHSCN-NH2 [ONC0000745, atn161 trifluoroacetate salt]”, the “% viability” value came to 72.86%.
Same read-out and setting: to `NC(=O)c1nc(F)c[nH]c1=O` [ONC0003386, favipiravir] belongs 85.13%.
Regarding `CC(CN(C)C)CN1c2ccccc2Sc2ccccc21` (centres unmarked) [ONC0003228, trimeprazine tartrate], the “% viability” value under setting [1] is recorded as 94.09%.
For the molecule `Nc1nccc(/C=C/c2ccccc2)n1` [ONC0001621, tcn238], the “% viability” value is reported as 73.65%.
Same read-out and setting: as for `COCCNC(=O)COc1ccc(OCCNC[C@H](O)COc2ccccc2)cc1` [ONC0001450, zd7114], the figure is 94.55%; as for `COc1ccc(/C=C2\CCCN=C2c2cccnc2)c(OC)c1` [ONC0001889, gts21], 72.7%.
The same measure, in the same setting: to `O=C(Nc1ccc([N+](=O)[O-])cc1Cl)c1cc(Cl)ccc1O` [niclosamide] belongs 70.84%; to `c1ccc2c(c1)[I+]c1ccccc1-2` [ONC0002720, diphenyleneiodonium], 44.4%.
On the same count and under the same terms, as for `CCS(=O)(=O)N(C)[C@H]1c2cc(C#N)ccc2OC(C)(C)[C@@H]1O` [ONC0002693, chromanol293b3r4s], the figure is 103.9%; as for `C[C@H](Nc1ncnc2[nH]cnc12)c1cc2cccc(Cl)c2c(=O)n1-c1ccccc1` [ONC0004561, duvelisib ipi145 ink1197], 69.33%; as for `CN(C)c1ccc(/C=C2\CCCN=C2c2cccnc2)cc1` [ONC0002266, dmabanabaseine], 49.52%.
In the case of `Nc1nc(=O)n([C@H]2C[C@H](O)[C@@H](CO)O2)cc1Cl` [ONC0003690, 5chloro2deoxycytidine], the “% viability” value is recorded as 55.79%.
Still for that read-out and setting: as for `COc1ccc(S(=O)(=O)Nc2cc(Cl)cc(Cl)c2OC)cc1N1CCNCC1` [ONC0000041, sb399885], the figure is 47.84%.
Regarding `CCC(=O)NO` [ONC0002308, zami633], the “% viability” value is recorded as 45.69%.
On the same count and under the same terms, to `C=CC1=C(C)c2cc3[nH]c(cc4nc(cc5[nH]c(cc1n2)c(C)c5CCC(=O)O)C(CCC(=O)O)=C4C)c(C)c3C=C` [ONC0000685, protoporphyrin ix] belongs 98.29%; to `CC(C)Oc1cccc(CC(=O)N2CCC[C@](CC[N+]34CCC(c5ccccc5)(CC3)CC4)(c3ccc(Cl)c(Cl)c3)C2)c1` [ONC0001589, sr140333], 65.88%; to `CCN(CC)C(=O)Nc1ccc(OCC(O)CNC(C)(C)C)c(C(C)=O)c1` (centres unmarked) [ONC0002160, celiprolol], 87.56%.
On the same count and under the same terms, to `Cc1ccnc(NC(=O)C(C)c2cccc(C(=O)c3ccccc3)c2)c1` (centres unmarked) [ONC0003716, piketoprofen] belongs 97.11%; to `O=c1[nH]c(=O)n([C@H]2C[C@H](O)[C@@H](CO)O2)cc1F` [ONC0002845, floxuridine], 24.01%.
The same measure, in the same setting: to `CCN(CC)c1ccc(C(=C2C=CC(=[N+](CC)CC)C=C2)c2ccccc2)cc1` [ONC0002765, brilliant green] belongs 123.8%; to `Nc1nc2nc[nH]c2c(=S)[nH]1` [ONC0003925, tioguanine], 107.9%.
As for `CN1CCN(C(=O)CN[C@@H]2C[C@H]2c2ccc(OCc3ccccc3)cc2)CC1` [ONC0000424, rn1], the “% viability” value is given as 85.6%.
Still for that read-out and setting: to `Oc1c(Cl)cc(Cl)c2cccnc12` [ONC0002821, chloroxine] belongs 92.76%.
Same read-out and setting: to `Cc1nc2cc(-n3ncc(C(=O)c4cc5ccccc5[nH]4)c3N)ccc2[nH]1` [ONC0004455, ch5183284 debio1347] belongs 110.2%.
As to `COc1ccc([C@]2(O)CC[C@@H](N3CC[C@@H](NC(=O)CNC(=O)c4cccc(C(F)(F)F)c4)C3)CC2)cn1` [ONC0000726, incb 3284], the “% viability” value is listed as 81.5%.
Still for that read-out and setting: as for `CC(=O)[C@]1(O)Cc2c(O)c3c(c(O)c2[C@@H](O[C@H]2C[C@H](N)[C@H](O)[C@H](C)O2)C1)C(=O)c1ccccc1C3=O` [ONC0004533, idarubicin hcl], the figure is 43.23%; as for `COc1ccc2[nH]c(C(=O)c3ccccc3)cc2c1` [ONC0001898, d64131], 78.99%; as for `O=[N+]([O-])c1ccccc1S(=O)(=O)NC[C@H]1CC[C@H](CNCC2CCc3ccccc3C2)CC1` (some centres unmarked) [ONC0000121, ntncb], 80.22%.
Turning to `Cc1cccc(C)c1NC(=O)CN1CCN(CCCC(c2ccc(F)cc2)c2ccc(F)cc2)CC1` [ONC0002360, lidoflazine], the “% viability” value was 112.8%.
The same measure, in the same setting: to `Clc1cccc(Cl)c1N=C1NCCN1` [ONC0004193, clonidine hydrochloride] belongs 96.49%; to `NCC(=O)CCC(=O)O` [ONC0004291, aminolevulinic acid hydrochloride], 48.43%.
Same read-out and setting: as for `C=CC(=O)N1CCCC(n2c(=O)n(-c3ccc(Oc4ccccc4)cc3)c3c(N)ncnc32)C1` (centres unmarked) [ONC0004392, ono4059], the figure is 98.71%; as for `Cc1sc(C)c2c1CCC=C2c1cnc[nH]1` [ONC0000248, tcg1000], 71.17%.
Still for that read-out and setting: to `C/C(=N\NC(=N)N)c1cc(NC(=O)CCCCCCCCC(=O)Nc2cc(/C(C)=N/NC(=N)N)cc(/C(C)=N/NC(=N)N)c2)cc(/C(C)=N/NC(=N)N)c1` [ONC0003851, semapimod] belongs 78.92%.
Consider `O=C(Nc1ccc(Cl)nc1)c1ccc(Cl)cc1` [ONC0002468, ica110381], for which the “% viability” value came to 70.91%.
Still for that read-out and setting: to `CC(C)OC(=O)CNC(=O)[C@H](CS)NC(=O)CC[C@H](N)C(=O)O` [ONC0002985, glutathionemonoisopropylester] belongs 70.59%.
On the same count and under the same terms, to `COc1ccc(C[C@H](C)NC[C@@H](O)c2ccc(O)c(NC=O)c2)cc1` [ONC0001548, formoterol] belongs 81.88%; to `CCS(=O)(=O)N(C)[C@@H]1c2cc(C#N)ccc2OC(C)(C)[C@H]1O.CCS(=O)(=O)N(C)[C@H]1c2cc(C#N)ccc2OC(C)(C)[C@@H]1O` [ONC0001571, chromanol], 78.85%.
In the case of `O=C(O)CN(CCN(CC(=O)O)CC(=O)O)CCN(CC(=O)O)CC(=O)O` [ONC0005432, gadopenteticacid], the “% viability” value under setting [1] is 103.1%.
`Cc1oc2nc3c(c(NC(=O)CN4CCCC4=O)c2c1C)CCCC3` [ONC0001218, coluracetam]: the “% viability” value came to 81.81%.
Same read-out and setting: as for `CCn1cc(-c2cccc(C(F)(F)F)c2)c2sc(C(=N)NC3CCS(=O)(=O)CC3)cc2c1=O` [ONC0001085, ibrd9], the figure is 45.4%.
